# Literature values in PubChem BioAssay AID977611.
# Out of some 3,900 compounds screened, about 3,900 (100%) were called active. Cut-off not given; nearly all actives show Kd up to about 4200 µM. The set was probably picked from earlier hits. The list shows a part of the results. *1 amine or outer side, *2 acyl side, *3 side chain or, on linkers, in order; H or OH if unused. Positions of bridges follow the written chain, without caps; N, C: chain ends. Where a SMILES comes first, the peptide text is derived from it. Non-standard residues stand in square brackets, D forms with d. Residues, ends and D or L forms follow the SMILES beside them. Bridges are numbered along the chain shown (N, C = ends). [ ]: non-standard residue; d: D form. Orn(CH(NH2)2) = NC(N)NCCC[C@H](N)C(=O)O; TBMB = c1c(C[*:1])cc(C[*:3])cc1C[*:2]
# Assay: PubChem AID 977611
# Conditions: PDB protein-ligand complexes, literature Kd
smiles,measurement,setting,value
CC(C)[C@@H]1NC(=O)[C@H](CCC(=O)O)NC(=O)[C@H](Cc2ccc(O)cc2)NC(=O)[C@H](CCCNC(N)N)NC(=O)[C@H](CO)NC(=O)[C@@H](NC(=O)[C@H](C)N)CSCc2cc3cc(c2)CSC[C@H](NC(=O)[C@H](CC(=O)O)NC1=O)C(=O)N[C@@H](CCCNC(N)N)C(=O)NCC(=O)N[C@@H](CCCNC(N)N)C(=O)NCC(=O)N[C@@H](CO)C(=O)N[C@@H](C)C(=O)N[C@H](C(=O)O)CSC3 (H-ACS[Orn(CH(NH2)2)]YEVDC[Orn(CH(NH2)2)]G[Orn(CH(NH2)2)]GSAC-OH; linker 2-9-16 via TBMB),Kd,"protein: Urokinase-type plasminogen activator, PDB entry 3qn7",0.157 µM (active)
CSCC[C@@H]1NC(=O)[C@H](CCC(=O)O)NC(=O)[C@H](Cc2ccc(O)cc2)NC(=O)[C@H](CO)NC(=O)[C@H](CC(=O)O)NC(=O)[C@H](C)NC(=O)CNC(=O)[C@@H](N)CSSC[C@@H](C(=O)O)NC(=O)[C@H](CCCCN)NC(=O)[C@H](CCCNC(N)N)NC(=O)[C@H](C(C)C)NC(=O)CNC(=O)[C@H](CC(=O)O)NC(=O)[C@H](CCC(=O)O)NC(=O)[C@H](CCC(=O)O)NC1=O (H-CGADSYEMEEDGV[Orn(CH(NH2)2)]KC-OH; disulfide 1-16),Kd,"protein: mAb175 Antibody targeting a locally misfolded region of tumor associated EGFR, PDB entry 3g5y",0.035 µM (active)
same,Kd,"protein: mAb806 Antibody targeting a locally misfolded region of tumor associated EGFR, PDB entry 3g5v",0.016 µM (active)
CC(C)C[C@@H]1NC(=O)[C@H](C)NC(=O)[C@H](CCCNC(N)N)NC(=O)[C@H](CO)NC(=O)[C@H](CO)NC(=O)[C@H](CC(C)C)NC(=O)[C@H](CC(N)=O)NC(=O)[C@H](Cc2ccc(O)cc2)NC(=O)[C@H](CCC(N)=O)NC(=O)[C@@H](N)CSSC[C@@H](C(=O)O)NC(=O)[C@H](CCCCN)NC1=O,Kd,"protein: cetuximab Fab, PDB entry 4gw5",3.5 µM (active)
CC(C)C[C@@H]1NC(=O)[C@H](CCCNC(N)N)NC(=O)[C@H](CCCNC(N)N)NC(=O)[C@H]([C@@H](C)O)NC(=O)[C@H](CO)NC(=O)[C@H](CC(C)C)NC(=O)[C@H](CC(=O)O)NC(=O)[C@H](Cc2ccccc2)NC(=O)[C@H](CCC(N)=O)NC(=O)[C@@H](N)CSSC[C@@H](C(=O)O)NC(=O)[C@H](CCCCN)NC1=O,Kd,"protein: cetuximab Fab, PDB entry 4gw1",0.43 µM (active)
OC(C[n+]1cccc(F)c1)([P+](O)(O)O)[P+](O)(O)O,Kd,"protein: Leshmaniasis major Farnesyl diphosphate synthase, PDB entry 4k10",0.12 µM (active)
OC(C[n+]1cccc(-c2ccccc2)c1)([P+](O)(O)O)[P+](O)(O)O,Kd,"protein: Leshmaniasis major Farnesyl diphosphate synthase, PDB entry 4jzb",0.342 µM (active)
Oc1ccccc1CNc1cc(NCc2ccccc2O)ncn1,Kd,"protein: Caspase-6, PDB entry 4nbn",44 µM (active)
Cc1cccnc1NCc1ccccc1O,Kd,"protein: proCaspase-6, PDB entry 4nbk",136 µM (active)
C[C@@H]1OC[C@@H](O)[C@H](O)[C@@H]1O,Kd,"protein: PUTATIVE FUCOSE-BINDING LECTIN PROTEIN(R17A mutant), PDB entry 3zi8",2.2 µM (active)
C=C(CC[C@]12O[C@H](C(=O)O)[C@@](O)(C(=O)O)[C@](C(=O)O)(O1)[C@H](OC(=O)/C=C/[C@@H](C)C[C@@H](C)CC)[C@H]2O)[C@@H](OC(C)=O)[C@H](C)Cc1ccccc1,Kd,"protein: Dehydrosqualene synthase, PDB entry 3vje",0.0097 µM (active)
same,Kd,"protein: Squalene synthase, PDB entry 3vjc",0.0189 µM (active)
C=CCN(Cc1ccccc1C(=O)NCc1ccc(OC)cc1)Cc1ccc2c(c1C(=O)O)OC[C@H](CCC(=O)O)O2,Kd,"protein: INTEGRASE, PDB entry 4ceb",1080 µM (active)
COc1ccc(CNC(=O)c2cc3c(cc2CN(C)Cc2cccc(OC)c2C(=O)O)OCO3)cc1,Kd,"protein: HIV integrase, PDB entry 4cjr",793 µM (active)
COc1ccc(CNC(=O)c2cc3ccccc3cc2CN(C)Cc2cccc(OC)c2C(=O)O)cc1,Kd,"protein: HIV integrase, PDB entry 4cig",214 µM (active)
O=C(O)CCC(=O)C1=CC=C[C@@H](O)[C@@H]1C(=O)O,Kd,"protein: E. Coli 2-succinyl-6-hydroxy-2,4-cyclohexadiene-1-carboxylate synthase (MenH), PDB entry 4myd",28 µM (active)
Nc1ccc(C(=O)N[C@@H](C(=O)NO)c2ccc(-n3cccn3)cc2)cc1,Kd,"protein: M17 leucyl aminopeptidase A-M17, PDB entry 4r7m",0.011 µM (active)
COC(=O)N1CC[C@@H]2[C@H]1CCC[C@@]2(O)C#Cc1cccc(C)c1,Kd,"protein: Metabotropic glutamate receptor 5, Lysozyme, Metabotropic glutamate receptor 5 chimera, PDB entry 4oo9",0.00086 µM (active)
CO[C@@H]1O[C@@H](C(=O)O)[C@@H](O[C@H]2O[C@H](COS(O)(O)O)[C@@H](O)[C@H](O)[C@H]2NS(O)(O)O)[C@H](O)[C@H]1OS(O)(O)O,Kd,"protein: Fibroblast growth factor 2 FGF2, PDB entry 4oef",17.5 µM (active)
